Source: PubChem BioAssay
CCHFV vOTU inh = CCHFV vOTU protease inhibition | Pep-AMC fluorescence | inhibition, % at 11.5 µM | 370,000 compounds, 0.55% hits | AID 651958; also: 0% = vehicle wells with enzyme and 100% = no enzyme wells
Mtb FBA inh = inhibitors of M. tuberculosis fructose-bisphosphate aldolase; purified M. tuberculosis FBA, fluorescence read-out; P9WQA3; AID 588726; inhibition, % at 1 µM; 360,000 compounds, 2.3% hits; in the data active = inhibition above about 27%;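 also: 0% = vehicle and 100% = reference inhibitor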
SARS 3CLpro inh = SARS-CoV 3CLpro protease inhibition | recombinant SARS-CoV 3CLpro, quenched FRET peptide cleavage | 290,000 compounds, 0.14% hits | inhibition, % at 6 µM | AID 1706; in the data active = inhibition above about 12%
DUSP3 inh = blocks human VHR1 dual specificity phosphatase. P51452. recombinant VHR phosphatase, pNPP absorbance. inhibition, % at 13.3 µM. 290,000 compounds, 0.52% hits; in the data active = inhibition above about 50%
RecA splice inh = blocks M. tuberculosis RecA intein splicing | P9WHJ3 | cell-free RecA intein splicing, fluorescence | inhibition, % (concentration not given with the values) | 290,000 compounds, 0.75% hits | AID 2221; in the data active = inhibition above about 30%;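 also: 0% = vehicle wells and 100% = reference inhibitor control wells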
GDH-TPI inh = inhibits GDH-TPI coupling enzymes, artifact for Mtb FBA screen | GDH-TPI coupled enzyme counterscreen, NADH absorbance | inhibition, % at 4.8 µM | 360,000 compounds, 1.2% hits | AID 588335;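 also: 0% = DMSO wells and 100% = wells lacking the enzyme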
Numbers without * were called inactive; / = no result given; + = active, no number. This is a sample that favours compounds with a hit; in the whole collection about 4.7% have one here. Rule as the data show it, unless noted: active = inhibition above about 30%; inactive = the rest.

SMILES	CCHFV vOTU inh	Mtb FBA inh	SARS 3CLpro inh	DUSP3 inh	RecA splice inh	GDH-TPI inh
CCn1cc(CCCC(=O)NCc2cccnc2)c2ccccc21	12.0	0.1	0.9	-3.3	-1.9	-9.5
COc1ccc(-c2cc(=O)oc3c(O)c(O)ccc23)cc1	-5.5	-1.3	-0.8	59.0*	23.0	4.8
Cc1ccc(C(=O)N/N=C\c2ccccn2)cn1	3.2	-2.3	-6.1	12.0	-1.3	-1.1
Cc1cccc(OCC(=O)Nc2ccc(NC(=O)c3ccco3)cc2)c1	6.3	2.2	-0.7	11.4	0.2	0.0
COc1cc(NC(=O)COc2ccccc2[N+](=O)[O-])ccc1NC(=O)c1cccs1	7.6	0.0	2.8	18.2	-2.3	40.7*
CCc1ccc(/C=N/NC(=O)c2cc(C)on2)s1	9.9	-2.2	3.7	-5.3	6.8	32.5*
COc1ccc(NC(=O)Nc2c[nH]c(=O)[nH]c2=O)cc1	-5.8	-0.3	-1.9	1.9	1.9	7.0
Cn1cnc(C(=O)NCc2ccccc2)c1C(=O)NCc1ccccc1	0.9	0.5	/	/	/	-7.8
COc1ccc(/C=C/C(=O)OCC(=O)NC2CCCCCC2)cc1	11.6	-1.8	/	/	/	20.4
C/C(=N/NC(=O)c1ccncc1)c1cc2ccc(O)cc2oc1=O	-297.6	+	0.3	-1.0	/	10.3
CCC(=O)N1N=C(c2ccccc2)CC1c1ccccc1 (stereo unspecified)	-7.5	-0.8	4.7	6.4	3.2	-0.4
Oc1ccc2cccnc2c1	0.6	-5.0	-1.0	-4.9	-191.9	2.9
CCCC(=O)Nc1ccc2oc(-c3ccc(OC)c(Br)c3)nc2c1	-17.9	125.1*	-4.0	1.5	/	15.9
COCCN1CCCc2nc(-c3ccc(Br)cc3)ccc21	-10.9	/	/	/	/	/
CCc1cc(=O)oc2c(CNCc3ccc(OC)cc3OC)c(O)c(Cl)cc12	-361.6	+	2.8	-11.9	-21.8	16.0
CCNc1nc(Oc2ccc(F)cc2)cc(C(F)(F)F)n1	-3.7	2.3	-1.0	9.3	1.8	-3.0
COc1cccc(/C=N/Nc2cc(-n3nc(C)cc3-c3ccccc3)ncn2)c1O	-11.9	-0.8	-4.3	-1.0	5.4	34.6*
COc1ccc(CSc2nc(C)[nH]c2[N+](=O)[O-])cc1[N+](=O)[O-]	-11.1	-9.8	0.2	8.4	-1.0	41.5*
COc1ccc(CN(C(=O)c2ccc(C)cc2)C2CCS(=O)(=O)C2)cc1 (stereo unspecified)	-13.3	1.8	0.8	5.3	0.1	-1.7
O=C(O)CN1C(=O)/C(=C\c2cc(Br)ccc2OCc2ccc(Cl)cc2)SC1=S	13.7	-2.5	5.4	57.3*	0.9	3.4
Cc1cccc(N(C(=O)CNC(=O)c2cccs2)C(C(=O)NC2CCCC2)c2cccnc2)c1 (stereo unspecified)	-12.8	3.0	0.5	56.7*	0.1	7.1
CCN(CC)c1ccc(/C=N/NC(=O)Nc2ccccc2)cc1	-4.7	15.4	3.4	26.2	-1.0	32.2*
O=C(N[C@H](C(=O)N1CCC[C@H]1C(=O)NC1CCCC1)C1CCCCC1)c1ccco1	-4.4	/	/	/	/	/
O=C(O)CCC(=O)N1N=C(c2ccccc2)CC1c1ccc(Br)cc1 (stereo unspecified)	-9.6	-0.9	4.8	73.1	-0.7	8.6
O=C(c1ccc(N2CCN(C(=O)c3cccc(F)c3)CC2)cc1)c1cccc(F)c1	5.3	-0.7	0.5	5.4	3.9	30.9*
SMILES	CCHFV vOTU inh	Mtb FBA inh	SARS 3CLpro inh	DUSP3 inh	RecA splice inh	GDH-TPI inh
CCCCCCCSc1nsc(N)n1	2.6	1.8	-0.9	57.3*	13.6	-0.5
COC(=O)C1=C(C)N(Cc2ccc(F)cc2)C(=S)NC1c1cccc(OC)c1 (stereo unspecified)	19.8	/	/	/	/	/
Cc1ccc(/C=N/NC(=O)c2ccc(NC(=O)c3ccccc3Cl)cc2)o1	2.1	-5.8	-3.2	40.3	/	49.1*
COC(=O)c1cc(-c2c(C)noc2C)c(=O)n2c1CCC2	6.3	/	/	/	/	/
O[C@H](COc1cccc(F)c1)CN1CCC(C(O)(c2ccccc2)c2ccccc2)CC1	-3.3	/	/	/	/	/
COc1cccc(OCc2cc(C(=O)N(C)Cc3nc4ccccc4[nH]3)no2)c1	13.6	0.4	-3.5	51.3*	3.7	4.3
COC(=O)[C@]12C[C@H](CC(=O)N3CCN(C(=O)C4CC4)CC3)C(=O)N(Cc3ccc(Cl)cc3Cl)C1=C[C@H](C1CCCC1)O[C@@H]2C	9.1	/	/	/	/	/
CCCN(CC(=O)Nc1ccccc1C)C(=O)CCCNC(=O)c1ccc(Cl)cc1	-4.4	-1.4	/	/	/	1.1
C[n+]1ccccc1/C=C/c1ccc([N+](=O)[O-])cc1	-6.4	-0.8	-0.3	27.0	0.3	34.6*
O=C1CC(N2CCOCC2)C(=O)N1c1cccc(Cl)c1 (stereo unspecified)	3.9	-0.9	-1.6	19.7	-4.2	1.0
Cc1ccc(F)cc1C(=O)N1CCCC1(C)C(=O)NCC(C)C (stereo unspecified)	-4.0	-0.3	/	/	/	5.3
Cc1noc(/C=C/N(C)C)c1S(=O)(=O)N1CCCC(C(=O)Nc2ccc(F)cc2F)C1 (stereo unspecified)	19.2	-5.8	-1.8	3.7	-3.2	39.3*
Cc1ccccc1C(=O)N(C)[C@H]1C[C@H]2c3[nH]c4ccccc4c3CCN2C(=O)[C@H]1[C@H](C)O	-28.1	7.0	/	/	/	-5.2
O=C(N/N=C/c1ccco1)c1ccc(NC(=O)c2ccccc2Cl)cc1	12.4	-2.1	3.1	9.9	-0.2	20.8
CC(C)(C)c1ccc(C(=O)NCc2ccccc2)cc1	-2.9	1.6	-0.1	15.8	2.5	-6.3
CC1=[N+](C)c2c(ccc3cccnc23)C1(C)C	30.7*	0.8	7.9	3.6	/	0.0
N/C(Cc1ccc([N+](=O)[O-])cc1)=N\OC(=O)c1ccccc1F	-11.1	-1.0	-4.4	56.6*	-1.1	15.8
O=c1[nH]c(C2CCN(S(=O)(=O)c3ccc(S(=O)(=O)NC4CC4)cc3)CC2)nc2c1nnn2Cc1ccc(F)cc1	21.1	4.3	6.0	59.1*	0.1	-3.1
N=C1C(c2nc3ccccc3s2)=C(O)CN1NC(=O)c1ccco1	17.0	7.8	-1.3	5.1	-1.4	46.8*
Cc1ccc(C(C(=O)NCC2CCCO2)N(C(=O)c2snc(C(N)=O)c2N)c2ccc(C)c(C)c2)o1 (stereo unspecified)	7.3	3.6	6.7	14.4	-0.9	8.2
Cc1cccc(N2CN(S(=O)(=O)c3cccc([N+](=O)[O-])c3)c3nc4ccccc4nc32)c1	-6.8	-2.1	/	/	/	3.0
COc1ccc(NC(=O)c2ccccc2[N+](=O)[O-])cc1	-10.1	0.9	5.8	55.4*	-0.8	16.1
CC(Oc1ccc2c3c(c(=O)oc2c1)CCC3)C(=O)NCc1ccccn1 (stereo unspecified)	-1.2	15.1	1.2	-10.2	1.2	1.6
CCC(=O)Nn1cnc2c(c1=O)C1(CCCCC1)Cc1ccccc1-2	8.8	1.6	3.7	17.1	1.6	-1.9
CCN(CC)C(=O)c1sc2[nH]c(=S)n(-c3ccccc3)c(=O)c2c1C	18.6	0.6	-3.9	5.4	-0.7	33.2*
COC(=O)[C@@]12CCCN1[C@H](c1ccc(-c3ccccc3)cc1)[C@@H]1C(=O)N(C)C(=O)[C@@H]12	-2.9	1.1	/	/	0.5	-0.9
Cc1ccc(-n2nc3c4c(cccc4c2=O)-c2ccccc2-3)cc1	-1.0	2.1	-0.2	13.7	-0.3	32.7*
COc1ccc(-c2[nH]c(-c3ccc(C(=O)O)cc3)nc2-c2ccccc2)cc1	-203.8	+	3.2	23.1	-4.6	11.1
c1cc(-c2nnc3n2N=C(c2ccc4c(c2)OCO4)CS3)ccn1	18.2	/	/	/	/	/
O=C(CN1CCN(Cc2ccccc2)CC1)Nc1ccc(N2CCOCC2)cc1	-13.8	3.9	2.8	2.5	-0.5	0.3
